According to PubChem BioAssay (Tox21):
Records with an inconclusive call do not appear. Active and inactive are the calls of the source. Unless noted, the call rests on the fitted dose curve; in most records, active means well fitted curve in the direction sought with a large enough effect in the repeat runs; inconclusive means weak or mixed curves; inactive means no such curve, though single readings can be large; an effect the other way counts as inactive or inconclusive.

Legend:
[1] = qHTS assay to identify aromatase inhibitors - cell viability counter screen (AID 743084);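 further: cells stimulated with testosterone during compound exposure; nearly all actives have a fitted effect of over 55% in size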
[2] = qHTS assay to identify small molecule that activate the aryl hydrocarbon receptor (AhR) signaling pathway - cell viability counter screen (AID 743086);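 further: HepG2 liver cells carrying the AhR DRE luciferase reporter; series mostly up to about 70 µM; nearly all actives have a fitted effect of over 45% in size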
How it was run: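 HepG2-AhR-luc (HG2L7.5c1) cells, 4000/well, treated 24 h at 37 C with compound; viability measured as CellTiter-Fluor fluorescence after 30 min in the same wells as the luciferase read.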

[3] = target: Peroxisome proliferator-activated receptor gamma (Homo sapiens) (UniProt P37231); test: qHTS assay to identify small molecule antagonists of the peroxisome proliferator-activated receptor gamma (PPARg) signaling pathway (AID 743191; calls by dose curve; further: series mostly up to about 63 µM; nearly all actives have a fitted effect of over 30% in size)
Sequence of Peroxisome proliferator-activated receptor gamma (Homo sapiens) (P37231 whole entry, looked up): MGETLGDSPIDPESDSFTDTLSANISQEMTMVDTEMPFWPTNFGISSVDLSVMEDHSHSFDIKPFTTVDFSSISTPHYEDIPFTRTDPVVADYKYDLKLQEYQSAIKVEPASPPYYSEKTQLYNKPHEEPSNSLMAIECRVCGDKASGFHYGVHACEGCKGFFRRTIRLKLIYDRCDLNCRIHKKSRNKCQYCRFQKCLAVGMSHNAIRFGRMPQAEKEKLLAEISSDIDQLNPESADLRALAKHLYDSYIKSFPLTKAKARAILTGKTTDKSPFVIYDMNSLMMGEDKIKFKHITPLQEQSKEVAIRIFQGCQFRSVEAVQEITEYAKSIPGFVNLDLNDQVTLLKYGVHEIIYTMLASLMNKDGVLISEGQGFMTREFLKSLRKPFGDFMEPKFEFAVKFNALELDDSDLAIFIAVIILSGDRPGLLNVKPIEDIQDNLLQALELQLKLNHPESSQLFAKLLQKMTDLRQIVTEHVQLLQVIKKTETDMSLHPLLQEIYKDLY
How it was run: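 GeneBLAzer PPARg UAS-bla HEK293H cells, 5 h post-plating, exposed to compounds 17 h at 37C. LiveBLAzer B/G FRET substrate added for 1 h at room temperature; beta-lactamase reporter read by fluorescence intensity.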

[4] = qHTS assay to identify small molecule antagonists of the peroxisome proliferator-activated receptor gamma (PPARg) signaling pathway - cell viability counter screen (AID 743194); further: nearly all actives have a fitted effect of over 55% in size
How it was run: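 Cytotoxicity counter screen in PPARg-bla HEK293H cells, same wells as reporter assay. Compounds plus 50 nM rosiglitazone (final) for 17 h at 37 C, then viability read by CellTiter-Glo luminescence.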

[5] = qHTS assay for small molecule agonists of the antioxidant response element (ARE) signaling pathway (AID 743202; active means well fitted activation curve with a large enough effect in the signal ratio in the repeat runs, not every such curve was filed as active; the % refers to the signal ratio)
How it was run: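 Agonist mode reporter screen: HepG2 cells with ARE-controlled beta-lactamase are incubated with test compounds for 16 h at 37 C, and beta-lactamase activity is measured as fluorescence of cleaved B/G FRET substrate.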

[6] = qHTS assay for small molecule agonists of the antioxidant response element (ARE) signaling pathway - cell viability counter screen (AID 743203; calls by dose curve; further: nearly all actives have a fitted effect of over 55% in size)
How it was run: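 Cells (ARE-bla HepG2, 2,000/well) receive DMSO-dissolved compounds after a 5 hrs rest. Plates incubate 16 hrs at 37C/5% CO2. CellTiter-Glo luminescence is then recorded after 30 min at room temperature.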

[7] = qHTS assay for small molecule activators of the heat shock response signaling pathway (AID 743210; active means well fitted activation curve with a large enough effect in the signal ratio in the repeat runs, with a control signal flat, not every such curve was filed as active; the % refers to the signal ratio;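 further: HeLa cells with beta-lactamase reporter driven by heat shock elements; series mostly up to about 63 µM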)
How it was run: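 Quantitative high-throughput format using an engineered HeLa line in which heat shock response elements drive beta-lactamase; after 5 h with compound, cells received a B/G FRET substrate and fluorescence was read.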

[8] = target: Peroxisome proliferator-activated receptor gamma (Homo sapiens) (UniProt P37231); test: qHTS assay to identify small molecule agonists of the peroxisome proliferator-activated receptor gamma (PPARg) signaling pathway (AID 743094; active means well fitted activation curve with a large enough effect in the signal ratio in the repeat runs, not every such curve was filed as active; the % refers to the signal ratio)
How it was run: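 Stably transfected HEK293H cells (GeneBLAzer PPARg UAS-bla) were incubated with test substances for 17 h at 37C after a 5 h pre-incubation; beta-lactamase activity was then detected by FRET substrate fluorescence.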

[9] = qHTS assay for small molecule activators of the heat shock response signaling pathway - cell viability counter screen (AID 743209); further: nearly all actives have a fitted effect of over 50% in size
How it was run: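 Quantitative HTS format, Tox21 10K library. HeLa cells carrying an HSE-driven beta-lactamase reporter were treated 5 h at 37 C, then assessed for viability by CellTiter-Glo luminescence.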

[10] = target: Aryl hydrocarbon receptor (Homo sapiens) (UniProt P35869); test: qHTS assay to identify small molecule that activate the aryl hydrocarbon receptor (AhR) signaling pathway (AID 743085);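 further: HG2L7.5c1 human HepG2 liver cells with stably integrated DRE-driven firefly reporter; series mostly up to about 70 µM; nearly all actives have a fitted effect of over 15% in size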
Sequence of Aryl hydrocarbon receptor (Homo sapiens) (P35869 whole entry, looked up): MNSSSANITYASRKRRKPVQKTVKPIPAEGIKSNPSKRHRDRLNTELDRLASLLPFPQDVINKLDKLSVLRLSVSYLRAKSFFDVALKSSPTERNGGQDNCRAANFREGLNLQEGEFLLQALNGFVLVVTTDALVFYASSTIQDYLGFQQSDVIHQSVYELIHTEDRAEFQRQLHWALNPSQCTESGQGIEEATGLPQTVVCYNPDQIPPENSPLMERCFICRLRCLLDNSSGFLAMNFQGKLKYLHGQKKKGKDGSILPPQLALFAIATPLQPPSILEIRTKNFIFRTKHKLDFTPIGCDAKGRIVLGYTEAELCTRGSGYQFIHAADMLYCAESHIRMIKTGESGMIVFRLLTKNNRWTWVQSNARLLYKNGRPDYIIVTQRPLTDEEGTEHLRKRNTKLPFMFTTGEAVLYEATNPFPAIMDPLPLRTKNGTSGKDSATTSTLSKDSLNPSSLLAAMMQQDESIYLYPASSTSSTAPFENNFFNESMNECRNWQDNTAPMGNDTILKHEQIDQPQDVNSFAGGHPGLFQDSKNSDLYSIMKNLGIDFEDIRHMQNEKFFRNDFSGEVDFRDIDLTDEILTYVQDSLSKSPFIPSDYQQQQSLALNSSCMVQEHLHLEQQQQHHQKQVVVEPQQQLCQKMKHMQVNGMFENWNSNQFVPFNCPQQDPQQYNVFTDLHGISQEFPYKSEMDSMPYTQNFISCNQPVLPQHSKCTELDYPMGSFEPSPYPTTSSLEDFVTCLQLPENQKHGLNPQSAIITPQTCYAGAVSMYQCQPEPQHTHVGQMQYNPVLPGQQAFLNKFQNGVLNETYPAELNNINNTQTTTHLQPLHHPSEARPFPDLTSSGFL
How it was run: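 HepG2 cells stably carrying a 20-DRE firefly luciferase reporter (HG2L7.5c1) treated with compound for 24 hr at 37C. Luciferase read by ONE-Glo luminescence, with CellTiter-Fluor viability read first.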
On the % scale 0 is the no-effect control and ±100 the full control effect.

CN[C@@H]1[C@H](O)[C@H](NC)[C@H]2O[C@@]3(O)C(=O)C[C@@H](C)O[C@H]3O[C@@H]2[C@H]1O
inactive: Potency [1] | Potency [2] | Potency [3] | outcome [4] | Potency [5] | outcome [6] | outcome [7]

CCCCCCCC/C=C\CCCCCCCC(=O)OC[C@@H](O)[C@H]1OC[C@H](O)[C@H]1O
inactive: Potency [1] | Potency [2] | outcome [8] | outcome [6] | outcome [9] | outcome [7]

CC(=O)OC(C)c1ccccc1 (stereo not given)
inactive: Potency [1] | Potency [10] | outcome [8] | outcome [4] | Potency [5] | outcome [6] | outcome [9] | outcome [7]

Cc1nc2ccccc2c(=O)o1
inactive: Potency [1] | Potency [10] | Potency [3] | outcome [4] | Potency [5] | outcome [6] | outcome [9] | outcome [7]

CC(=O)OCCCc1ccccc1
inactive: Potency [1] | Potency [10] | outcome [4] | outcome [6] | outcome [9] | outcome [7]

Cc1ccc(S(=O)(=O)NC(=O)NC2CCCCCCC2)cc1
inactive: Potency [1] | Potency [10] | outcome [4] | Potency [5] | outcome [6] | outcome [9] | outcome [7]

CC(C)c1ccccc1O
inactive: Potency [1] | Potency [10] | outcome [4] | Potency [5] | outcome [6] | outcome [7]

NS(=O)(=O)c1cc2c(cc1Cl)NC(C(Cl)Cl)NS2(=O)=O (stereo not given)
inactive: Potency [1] | Potency [10] | outcome [8] | outcome [4] | outcome [6] | outcome [9]

SCCSCCS
inactive: Potency [1] | Potency [10] | outcome [8] | outcome [4] | Potency [5] | outcome [6] | outcome [9] | outcome [7]

CC(Cl)COP(=O)(OCC(C)Cl)OCC(C)Cl (stereo not given)
inactive: Potency [1] | Potency [10] | Potency [3] | outcome [4] | Potency [5] | outcome [6] | outcome [7]

CCNC(=O)NCCCOc1cccc(CN2CCCCC2)c1
inactive: Potency [1] | Potency [10] | outcome [8] | Potency [5] | outcome [6] | outcome [9]

C=CCOc1c(Br)cc(C(C)(C)c2cc(Br)c(OCC=C)c(Br)c2)cc1Br
inactive: Potency [1] | Potency [2] | outcome [8] | outcome [4] | outcome [6] | outcome [9] | outcome [7]

NS(=O)(=O)c1cc2c(cc1Cl)NC(CC1CCCC1)NS2(=O)=O (stereo not given)
inactive: Potency [1] | Potency [10] | Potency [3] | outcome [4] | Potency [5] | outcome [6] | outcome [7]

CCCCCCCCCOCC1CO1 (stereo not given)
inactive: Potency [1] | Potency [10] | Potency [3] | outcome [4] | outcome [6] | outcome [9]

O=S(=O)(O)CCO
inactive: Potency [1] | Potency [2] | outcome [4] | Potency [5] | outcome [6] | outcome [9] | outcome [7]

CC(C)COC(=O)COc1ccc(Cl)cc1Cl
inactive: Potency [1] | Potency [10] | outcome [8] | Potency [5] | outcome [6] | outcome [7]

O=C(O)Cc1cccc(-c2cc(CCCCCCc3ccc(O[C@H]4O[C@H](CO)[C@@H](O)[C@H](O)[C@@H]4O)c(-c4cccc(CC(=O)O)c4)c3)ccc2O[C@H]2O[C@H](CO)[C@@H](O)[C@H](O)[C@@H]2O)c1
inactive: Potency [1] | Potency [2] | outcome [8] | ratio activity, negative = inhibition [3] -5.32% [at 0.55 µM] | activation [5] -7.76% [at 0.756 µM] | viability change, negative = cytotoxic [6] -4.49% [at 0.756 µM]

O=C(COCCOCCOCC(=O)Nc1c(I)cc(I)c(C(=O)O)c1I)Nc1c(I)cc(I)c(C(=O)O)c1I
inactive: Potency [1] | Potency [2] | outcome [8] | Potency [3] | outcome [4] | Potency [5] | outcome [6] | outcome [9]

Cc1ccccc1N1CCN(CCc2nnc3n2CCCC3)CC1
inactive: Potency [1] | Potency [2] | outcome [8] | Potency [3] | outcome [4] | Potency [5] | outcome [6] | outcome [9] | outcome [7]

CC(C)(C)NCCO
inactive: Potency [1] | Potency [2] | outcome [8] | Potency [3] | outcome [4] | Potency [5] | outcome [6] | outcome [9] | outcome [7]

CCC1Nc2cc(Cl)c(S(N)(=O)=O)cc2S(=O)(=O)N1 (stereo not given)
inactive: Potency [1] | Potency [10] | outcome [4] | Potency [5] | outcome [6]

COc1cc(C=O)ccc1OC(=O)C(C)C
inactive: Potency [1] | Potency [2] | outcome [8] | outcome [4] | Potency [5] | outcome [6] | outcome [9] | outcome [7]

O=C(CN1CCN(Cc2ccc3c(c2)OCO3)CC1)N1c2ccccc2Sc2ccccc21
inactive: Potency [1] | Potency [3] | outcome [4] | outcome [6] | outcome [9] | outcome [7]

CC(=O)OC(C)(C)Cc1ccccc1
inactive: Potency [2] | outcome [4] | outcome [6]

CO/N=C(/C(=O)N[C@@H]1C(=O)N2C(C(=O)O)=C(Cn3nnc(C)n3)CS[C@H]12)c1csc(N)n1
inactive: Potency [2] | outcome [4] | Potency [5] | outcome [6] | outcome [9] | outcome [7]

O=[Si]=O
inactive: Potency [1] | outcome [8] | Potency [3] | outcome [4] | Potency [5] | outcome [6] | outcome [9] | outcome [7]

Cc1cccc(NC(=S)N(C)C)c1
inactive: Potency [2] | outcome [4] | Potency [5] | outcome [6]
